Inconclusive results are not listed. The source made the active and inactive calls. Unless noted, the call rests on the fitted dose curve; in most records, active means well fitted curve in the direction sought with a large enough effect in the repeat runs; inconclusive means weak or mixed curves; inactive means no such curve, though single readings can be large; an effect the other way counts as inactive or inconclusive.
Columns and labels:
[1] = qHTS assay to identify small molecule agonists of the RXR signaling pathway - cell viability counter screen (AID 1159529);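 further: HEK 293T cells carrying an RXR-alpha UAS beta-lactamase reporter; nearly all actives have a fitted effect of over 50% in size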
How it was run: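 Same-well viability check after the LiveBLAzer FRET read: CellTiter-Glo added, luminescence measured after 30 min at room temperature. Reporter HEK 293T cells had been treated with compounds for 16 hr following a 5 hr preincubation.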

[2] = qHTS assay to identify small molecule antagonists of the retinoid acid receptor (RAR) signaling pathway - cell viability counter screen (AID 1159551); further: nearly all actives have a fitted effect of over 35% in size
How it was run: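 Cells (C3RL4) are plated, incubated overnight, dosed with compound in DMSO, then given retinol at 1 uM final. After 6 h at 37 C, CellTiter-Glo is added and luminescence read following 30 min at room temperature.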

[3] = qHTS assay to identify small molecule antagonists of the retinoic acid receptor (RAR) signaling pathway (AID 1159552; further: nearly all actives have a fitted effect of over 50% in size)
How it was run: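 Readout: luciferase luminescence, 30 min post-reagent at RT. Setup: C3RL4 RARE reporter cells, compounds plus retinol 1 uM final, 6 hr incubation at 37 C and 5% CO2.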

[4] = qHTS assay to identify small molecule agonists of the retinoic acid receptor (RAR) signaling pathway (AID 1159553)
How it was run: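 Seed C3RL4 reporter cells at 1,000 per well and incubate overnight at 37 C. Add compounds in DMSO, incubate 6 hr. Add luciferase reagent, wait 30 min at room temperature, read luminescence.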

[5] = qHTS assay to identify small molecule antagonists of the estrogen related receptor (ERR) signaling pathway from Tox21 library - cell viability counter screen (AID 1224834); further: nearly all actives have a fitted effect of over 30% in size
How it was run: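 ERR cells, 2,000/well; 6 h settle at 37 C/5% CO2; pin-tool compound transfer in DMSO; 17.5 h at 37 C; CellTiter-Fluor, 30 min; fluorescence intensity.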

[6] = biological target: Luciferin 4-monooxygenase (Photinus pyralis) (UniProt P08659); test: qHTS assay to identify small molecule inhibitors of firefly luciferase (AID 1224835); further: nearly all actives have a fitted effect of over 25% in size
Chain of Luciferin 4-monooxygenase (Photinus pyralis) (P08659 whole entry, looked up): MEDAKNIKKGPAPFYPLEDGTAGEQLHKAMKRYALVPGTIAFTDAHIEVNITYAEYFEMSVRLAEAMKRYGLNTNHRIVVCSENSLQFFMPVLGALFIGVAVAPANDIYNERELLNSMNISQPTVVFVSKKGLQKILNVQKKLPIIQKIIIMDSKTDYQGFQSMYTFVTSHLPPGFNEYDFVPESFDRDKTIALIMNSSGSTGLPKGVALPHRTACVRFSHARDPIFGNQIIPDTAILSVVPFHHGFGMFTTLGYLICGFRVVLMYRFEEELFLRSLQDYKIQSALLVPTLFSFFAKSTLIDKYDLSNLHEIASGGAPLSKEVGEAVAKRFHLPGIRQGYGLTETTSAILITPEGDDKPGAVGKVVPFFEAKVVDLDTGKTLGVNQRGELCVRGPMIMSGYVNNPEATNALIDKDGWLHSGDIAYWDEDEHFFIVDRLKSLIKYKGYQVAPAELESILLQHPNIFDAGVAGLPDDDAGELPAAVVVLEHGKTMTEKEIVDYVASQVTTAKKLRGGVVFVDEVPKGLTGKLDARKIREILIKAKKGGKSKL
How it was run: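 Inhibition of purified Photinus luciferase is measured by luminescence. Substrate levels (D-luciferin, ATP) sit at their KM values. Each compound is tested in a concentration series.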

[7] = qHTS assay to identify small molecule agonists of the constitutive androstane receptor (CAR) signaling pathway - cell viability counter screen (AID 1224836); further: nearly all actives have a fitted effect of over 45% in size
How it was run: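 Compound titrations (15 concentrations) went onto HepG2-CYP2B6-hCAR cells 4 h after seeding, alongside PK11195 at a final 0.75 uM; a 23 h, 37 C/5% CO2 incubation preceded CellTiter-Fluor viability measurement.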

[8] = qHTS assay to identify small molecule antagonists of the constitutive androstane receptor (CAR) signaling pathway - cell viability counter screen (AID 1224837); further: nearly all actives have a fitted effect of over 45% in size
How it was run: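 Viability was measured with CellTiter-Fluor in a HepG2 line carrying stably transfected hCAR and a CYP2B6-2.2kb construct. Cells were exposed for 23 hr at 37 C to 15 compound concentrations with 50 nM CITCO as agonist.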

[9] = biological target: Nuclear receptor subfamily 1 group I member 3 (Homo sapiens) (UniProt Q14994); test: qHTS assay to identify small molecule antagonists of the constitutive androstane receptor (CAR) signaling pathway (AID 1224838);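 further: HepG2 cells stably expressing hCAR with CYP2B6 luciferase reporter stimulated by CITCO; nearly all actives have a fitted effect of over 40% in size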
Chain of Nuclear receptor subfamily 1 group I member 3 (Homo sapiens) (Q14994 whole entry, looked up): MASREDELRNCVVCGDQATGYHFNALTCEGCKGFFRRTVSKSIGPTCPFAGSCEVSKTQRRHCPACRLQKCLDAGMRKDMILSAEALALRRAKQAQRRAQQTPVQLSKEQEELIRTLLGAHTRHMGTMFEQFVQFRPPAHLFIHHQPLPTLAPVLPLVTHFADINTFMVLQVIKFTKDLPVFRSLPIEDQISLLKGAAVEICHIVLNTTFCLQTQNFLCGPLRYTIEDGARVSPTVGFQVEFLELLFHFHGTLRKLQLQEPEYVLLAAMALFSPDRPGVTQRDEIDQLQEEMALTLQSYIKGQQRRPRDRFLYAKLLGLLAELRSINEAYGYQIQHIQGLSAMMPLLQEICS
How it was run: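 Antagonist mode used CITCO at a final 50 nM to activate CAR in human hepatoma HepG2 cells carrying stable hCAR and a 2.2 kb CYP2B6 promoter-luciferase construct. Compounds were tested at 15 concentrations over 24 h, with luminescence as the end point.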

[10] = biological target: Nuclear receptor subfamily 1 group I member 3 (Homo sapiens) (UniProt Q14994); test: qHTS assay to identify small molecule agonists of the constitutive androstane receptor (CAR) signaling pathway (AID 1224839); further: nearly all actives have a fitted effect of over 15% in size
How it was run: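 In this screen, CAR-driven CYP2B6 promoter activity is measured by luminescence in HepG2-CYP2B6-hCAR cells after 24 h with test compounds and 0.75 uM PK11195 (final concentration).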

[11] = qHTS assay to identify small molecule antagonists of the estrogen related receptor signaling pathway with the pleiotropic PPARgamma coactivator (PGC) from Tox21 10K library - cell viability counter screen (AID 1224840; active means well fitted cell-killing curve with a large enough effect in the repeat runs, not every such curve was filed as active; further: nearly all actives have a fitted effect of over 40% in size)
How it was run: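 Multiplexed viability counter screen in the PGC/ERR cell line: cells treated with DMSO-dissolved compounds for 17.5 hours at 37 C, then viability measured as CellTiter-Fluor fluorescence.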

[12] = biological target: Thyrotropin receptor (Homo sapiens) (UniProt P16473); test: qHTS assay to identify small molecule agonists of the thyroid stimulating hormone receptor (TSHR) signaling pathway (AID 1224843; calls by dose curve; further: nearly all actives have a fitted effect of over 45% in size)
Chain of Thyrotropin receptor (Homo sapiens) (P16473 whole entry, looked up): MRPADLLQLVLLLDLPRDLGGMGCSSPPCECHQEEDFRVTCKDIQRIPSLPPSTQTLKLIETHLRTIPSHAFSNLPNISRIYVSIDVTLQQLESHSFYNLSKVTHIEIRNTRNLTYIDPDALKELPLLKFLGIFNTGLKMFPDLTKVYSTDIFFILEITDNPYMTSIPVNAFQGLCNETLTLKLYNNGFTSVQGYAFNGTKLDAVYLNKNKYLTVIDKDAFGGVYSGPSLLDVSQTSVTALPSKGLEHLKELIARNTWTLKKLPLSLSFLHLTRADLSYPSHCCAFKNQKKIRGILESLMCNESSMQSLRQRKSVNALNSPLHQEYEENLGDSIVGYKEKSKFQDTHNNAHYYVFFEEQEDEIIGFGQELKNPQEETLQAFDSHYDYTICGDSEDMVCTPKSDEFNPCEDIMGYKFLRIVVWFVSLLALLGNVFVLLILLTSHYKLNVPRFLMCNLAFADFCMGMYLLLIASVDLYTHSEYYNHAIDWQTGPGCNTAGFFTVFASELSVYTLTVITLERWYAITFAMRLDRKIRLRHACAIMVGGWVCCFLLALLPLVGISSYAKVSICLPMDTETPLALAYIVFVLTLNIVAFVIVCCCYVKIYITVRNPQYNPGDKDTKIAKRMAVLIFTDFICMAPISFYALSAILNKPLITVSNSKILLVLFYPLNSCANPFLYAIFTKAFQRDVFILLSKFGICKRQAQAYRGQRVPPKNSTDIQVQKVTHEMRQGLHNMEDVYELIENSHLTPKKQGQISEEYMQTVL
How it was run: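 Agonist activity read as cAMP rise via d2/cryptate HTRF competition, 1 h room-temperature detection, in HEK293 cells expressing TSHR. Fifteen-point titrations, each run in triplicate, with a 30 min room-temperature incubation beforehand.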

[13] = qHTS assay to identify small molecule agonists of the hypoxia (HIF-1) signaling pathway - cell viability counter screen (AID 1224844; calls by dose curve; further: nearly all actives have a fitted effect of over 50% in size)
How it was run: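 Cytotoxicity was measured in parallel with the HRE-driven beta-lactamase readout: after 17 hrs of compound exposure at 37C, HRE-bla ME-180 cells received CellTiter-Glo and luminescence was recorded 30 min later.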

[14] = qHTS assay to identify small molecule agonists of H2AX (AID 1224845; active means well fitted activation curve with a large enough effect in the signal ratio in the repeat runs, not every such curve was filed as active; the % refers to the signal ratio)
How it was run: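 Phospho-H2AX Ser139 measured by HTRF (ex 320 nm; em 665 and 620 nm) after 24 hr antibody incubation. Compounds, 15 concentrations, 0.76% DMSO, were applied to CHO-K1 cells for 3hr at 37C before lysis.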

[15] = qHTS assay to identify small molecule agonists of H2AX - cell viability counter screen (AID 1224847; calls by dose curve; further: top concentration of the series differs between compounds; nearly all actives have a fitted effect of over 30% in size)
How it was run: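 Read-out: CellTiter-Glo luminescence, 30 min RT. Cells: wild-type CHO-K1, 1000/well, 10% FBS, plated overnight at 37C. Treatment: 15 concentrations, 3 hr, 37C, 0.76% DMSO.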

[16] = qHTS assay to identify small molecule antagonists of the estrogen related receptor (ERR) signaling pathway from Tox21 library (AID 1224848); further: nearly all actives have a fitted effect of over 50% in size
How it was run: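 Luciferase luminescence (ONE-Glo, 30 min room temperature) was the read-out. Cells of the NTP-supplied ERR line, 2,000 per well, were given 6 h at 37 C before compound addition in DMSO and 18 h exposure at 37 C.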

[17] = qHTS assay to identify small molecule agonists of the estrogen related receptor (ERR) signaling pathway from Tox21 library (AID 1224849; calls by dose curve; further: nearly all actives have a fitted effect of over 15% in size); details: ERR reporter cell line, ONE-Glo luciferase, 18 h; at 92.4 µM (top of the series) unless noted
How it was run: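 Cells carrying the ERR reporter were plated and allowed to settle for 6 h, exposed to library compounds for 18 h at 37 C, then lysed with ONE-Glo and luminescence measured.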

[18] = qHTS assay to identify small molecule antagonists of the estrogen related receptor signaling pathway with the pleiotropic PPARgamma coactivator (PGC) from Tox21 10K library (AID 1224841; call rule not given here)
How it was run: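 Steps: plate 2,000 PGC/ERR cells per well; incubate 6 h at 37 C with 5% CO2; transfer compounds from DMSO stocks by pin tool; incubate 18 h at 37 C; add One-Glo; measure luminescence 30 min later.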

[19] = qHTS assay to identify small molecule agonists of the estrogen related receptor signaling pathway with the pleiotropic PPARgamma coactivator (PGC) from Tox21 10K library (AID 1224842); further: nearly all actives have a fitted effect of over 15% in size
How it was run: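 Luminescence from One-Glo (30 min, room temperature) measured after PGC/ERR cells had 18 h at 37 C with pinned compound (23 nL in DMSO). Cells had been seeded at 2,000 per well and pre-incubated 6 h.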

[20] = qHTS assay to identify small molecule agonists of the hypoxia (HIF-1) signaling pathway (AID 1224846; active means well fitted activation curve with a large enough effect in the signal ratio in the repeat runs, not every such curve was filed as active; the % refers to the signal ratio)
How it was run: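 Compounds from the Tox21 10K library, dissolved in DMSO, are tested for induction of a hypoxia response element–controlled beta-lactamase reporter in ME-180 cells. Exposure lasts 17 hrs at 37C after a 5 hr settling period, followed by CCF4-AM FRET substrate.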
On the % scale 0 is the no-effect control and ±100 the full control effect.

CN(C)CCC[C@@]1(c2ccc(F)cc2)OCc2cc(C#N)ccc21
inactive: Potency [1] | outcome [2] | outcome [3] | Potency [4] | outcome [5] | Potency [6] | outcome [7] | outcome [8] | outcome [9] | Potency [10] | outcome [11] | Potency [12] | outcome [13] | outcome [14] | outcome [15] | outcome [16] | activity change, positive = activation [17] -3.55% [at 42.5 µM]

CCCCN(CCCC)CCCCCCN(CCCC)CCCC
inactive: Potency [1] | outcome [2] | outcome [3] | Potency [4] | outcome [5] | Potency [6] | outcome [7] | outcome [8] | outcome [9] | Potency [10] | outcome [11] | Potency [12] | outcome [13] | outcome [14] | outcome [15]

CC(=O)O[C@@H]1CC2C3CCc4cc(OC(=O)c5ccccc5)ccc4C3CCC2(C)[C@H]1OC(C)=O (some centres not stated)
inactive: Potency [1] | outcome [2] | outcome [3] | Potency [4] | outcome [5] | Potency [6] | outcome [7] | outcome [8] | outcome [9] | Potency [10] | outcome [11] | Potency [12] | outcome [13] | outcome [14]

CC(C)OCCO
inactive: Potency [1] | outcome [2] | outcome [3] | Potency [4] | outcome [5] | Potency [6] | outcome [7] | outcome [8] | outcome [9] | Potency [10] | outcome [11] | Potency [18] | Potency [19] | outcome [13] | outcome [14] | outcome [20] | outcome [15] | outcome [16] | activity change, positive = activation [17] 6.53%

CC(C)(C)C(=O)NCCCC(=O)O
inactive: Potency [1] | outcome [2] | outcome [3] | Potency [4] | outcome [5] | Potency [6] | outcome [7] | outcome [8] | outcome [9] | Potency [10] | outcome [11] | Potency [12] | outcome [13] | outcome [14] | outcome [20] | outcome [15]

CN(C)CCc1c[nH]c2ccc(CS(=O)(=O)N3CCCC3)cc12
inactive: Potency [1] | outcome [2] | outcome [3] | Potency [4] | outcome [5] | Potency [6] | outcome [7] | outcome [8] | outcome [9] | Potency [10] | outcome [11] | Potency [12] | outcome [13] | outcome [14] | outcome [20] | outcome [15]

C=CCN1CCc2nc(N)sc2CC1
inactive: Potency [1] | outcome [2] | outcome [3] | Potency [4] | outcome [5] | Potency [6] | outcome [7] | outcome [8] | outcome [9] | Potency [10] | outcome [11] | Potency [12] | outcome [13] | outcome [14] | outcome [20] | outcome [15]

O=C1CCCc2c(O)cccc21
inactive: Potency [1] | outcome [2] | outcome [3] | Potency [4] | outcome [5] | Potency [6] | outcome [7] | outcome [8] | outcome [9] | Potency [10] | outcome [11] | Potency [19] | outcome [13] | outcome [14] | outcome [20] | outcome [16] | activity change, positive = activation [17] 0.0223% [at 42.5 µM]

CCCCN=C(N)N=C(N)N
inactive: Potency [1] | outcome [2] | outcome [3] | Potency [4] | outcome [5] | Potency [6] | outcome [7] | outcome [8] | outcome [9] | Potency [10] | outcome [11] | Potency [12] | outcome [13] | outcome [14] | outcome [20] | outcome [15]

C=CCN(CC=C)CC=C
inactive: Potency [1] | outcome [2] | outcome [3] | Potency [4] | outcome [5] | Potency [6] | outcome [7] | outcome [8] | outcome [9] | Potency [10] | outcome [11] | Potency [12] | outcome [13] | outcome [14] | outcome [20]

C[C@H]1COc2c(C3(N)CC3)c(F)cc3c(=O)c(C(=O)O)cn1c23
inactive: Potency [1] | outcome [2] | outcome [3] | Potency [4] | outcome [5] | Potency [6] | outcome [7] | outcome [8] | outcome [9] | Potency [10] | outcome [11] | Potency [12] | outcome [13] | outcome [14] | outcome [20]

CCCCCCCCC1CO1 (configuration not stated)
inactive: Potency [1] | outcome [2] | outcome [3] | Potency [4] | outcome [5] | Potency [6] | outcome [7] | outcome [8] | outcome [9] | Potency [10] | outcome [11] | Potency [12] | outcome [13] | outcome [14] | outcome [20] | outcome [15]

CCNC(=O)C(C)OC(=O)Nc1ccccc1 (configuration not stated)
inactive: Potency [1] | outcome [2] | outcome [3] | Potency [4] | outcome [5] | Potency [6] | outcome [7] | outcome [8] | outcome [9] | Potency [10] | outcome [11] | Potency [12] | outcome [13] | outcome [14] | outcome [15]

CCCCC(O)/C=C(C)/C=C/C=C/C(=O)N1CCCC1=O (configuration not stated)
inactive: Potency [1] | outcome [2] | outcome [3] | Potency [4] | outcome [5] | Potency [6] | outcome [7] | outcome [8] | outcome [9] | Potency [10] | outcome [11] | Potency [12] | outcome [13] | outcome [14] | outcome [20] | outcome [15]

C[C@@H](CN1CC(=O)NC(=O)C1)N1CC(=O)NC(=O)C1
inactive: Potency [1] | outcome [2] | outcome [3] | Potency [4] | outcome [5] | Potency [6] | outcome [7] | outcome [8] | outcome [9] | Potency [10] | outcome [11] | Potency [18] | Potency [19] | outcome [13] | outcome [14] | outcome [20] | outcome [15] | outcome [16] | activity change, positive = activation [17] 3.58% [at 42.5 µM]

O=CN1CCCCC1
inactive: Potency [1] | outcome [2] | outcome [3] | Potency [4] | outcome [5] | Potency [6] | outcome [7] | outcome [8] | outcome [9] | Potency [10] | outcome [11] | Potency [12] | outcome [13] | outcome [14] | outcome [20]
